Results from the supplement of paper PMC3334620.
Over roughly 33,000 sequences, “E-score (-0.5 to 0.5)” has its median near -0.041; the highest 2% begin near 0.37. This is one part of a sample in which the highest values are shown more often than they occur.

Biological target: T1, Ecm22 (UniProt Q05958)
T1 sequence: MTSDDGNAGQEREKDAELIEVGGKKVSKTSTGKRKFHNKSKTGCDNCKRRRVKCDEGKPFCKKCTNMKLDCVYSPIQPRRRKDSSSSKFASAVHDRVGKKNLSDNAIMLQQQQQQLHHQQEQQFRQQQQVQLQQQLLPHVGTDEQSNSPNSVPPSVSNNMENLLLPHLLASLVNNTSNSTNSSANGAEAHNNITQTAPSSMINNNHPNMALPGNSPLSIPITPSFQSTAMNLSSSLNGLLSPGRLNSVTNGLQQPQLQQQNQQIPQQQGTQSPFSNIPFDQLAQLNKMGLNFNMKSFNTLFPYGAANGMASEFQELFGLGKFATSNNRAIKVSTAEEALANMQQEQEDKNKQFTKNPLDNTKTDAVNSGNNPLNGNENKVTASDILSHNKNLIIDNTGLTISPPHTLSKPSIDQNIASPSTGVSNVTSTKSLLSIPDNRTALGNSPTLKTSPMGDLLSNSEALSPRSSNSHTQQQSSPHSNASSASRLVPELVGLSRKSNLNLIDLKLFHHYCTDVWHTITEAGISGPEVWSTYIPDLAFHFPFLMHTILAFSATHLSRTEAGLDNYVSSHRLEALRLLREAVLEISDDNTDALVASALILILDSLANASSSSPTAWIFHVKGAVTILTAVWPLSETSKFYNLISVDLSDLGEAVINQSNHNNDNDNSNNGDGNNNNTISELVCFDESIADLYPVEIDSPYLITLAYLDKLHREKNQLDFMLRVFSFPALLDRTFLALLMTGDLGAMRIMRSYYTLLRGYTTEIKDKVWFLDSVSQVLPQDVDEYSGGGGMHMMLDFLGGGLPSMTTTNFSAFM
Assay: PBM E-score (8-mer binding enrichment) (E-score (-0.5 to 0.5)); higher = stronger / more preferred TF binding
Conditions: protein concentration: 200 nM; construct: GST-full length
Procedure, shortened: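 The E-score, a modified Wilcoxon-Mann-Whitney statistic, was computed by the Universal PBM Analysis Suite for every ungapped eight-base word pooled with its reverse complement. Scans behind it were normalised with masliner after bound GST-tagged yeast transcription factors were detected with fluorescent anti-GST. The proteins, at about 100-200 nM, had been applied to universal all-10-mer Agilent arrays made double-stranded by primer extension.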

| Sequence | PBM E-score |
| --- | --- |
| GCGTTCCC | 0.104 |
| CCCGTTTA | 0.433 |
| ACGCAGGA | 0.108 |
| ACGTACCG | 0.301 |
| AAACGGAC | 0.307 |
| ATAACGAC | 0.203 |
| ACCGTAAC | 0.231 |
| GACGACTC | -0.0985 |
| ATGTACGA | 0.477 |
| CGATACAA | 0.148 |
| AGCTCGTA | 0.477 |
| CCGTACCC | 0.433 |
| AGCCTTAC | -0.108 |
| GCTACGAC | 0.426 |
| CACGAGTG | 0.106 |
| ATGCAAAG | 0.0339 |
| CGCGTTCA | 0.185 |
| CAGCAATG | -0.198 |
| GTCGGTTA | 0.369 |
| CCCTTCTC | -0.218 |
| GGAGTTGA | 0.0109 |
| AGCGACCT | 0.0578 |

| Sequence | PBM E-score |
| --- | --- |
| CGTTACGA | 0.403 |
| ATGAACGG | 0.262 |
| AGAGGCTA | -0.209 |
| CGACAAAG | 0.192 |
| CACGAGCA | 0.0712 |
| GGACGAAA | 0.108 |
| GGCTCCTA | -0.159 |
| GCCTCGCA | 0.205 |
| AGGGACGG | -0.256 |
| AATATACA | 0.104 |
| ATTTGGCC | -0.258 |
| ATTGTACG | 0.431 |
| ACCCGTAA | 0.179 |
| AAATCGTG | 0.0433 |
| ACCCCGGT | 0.00636 |
| CCTCATAG | -0.183 |
| AGGCTCAG | -0.211 |
| ACCGTACG | 0.385 |
| GCCCTATA | -0.00087 |
| ATCCGTGC | -0.0378 |
| CCCCTAGG | -0.307 |
| ACCTCGTG | 0.251 |

| Sequence | PBM E-score |
| --- | --- |
| GTTAAGCA | -0.0308 |
| ACCGTCGT | 0.404 |
| CCAAGGCA | -0.0888 |
| AACCCGGC | 0.11 |
| GAAATTGC | 0.0049 |
| CAAAGCCA | -0.0435 |
| TGAAAAAA | -0.0832 |
| ACTAAACC | -0.00061 |
| GAGGGATC | -0.0216 |
| GTTACACA | -0.0371 |
| GATCCACA | -0.13 |
| AATTCTAT | -0.104 |
| CTACGATA | 0.311 |
| GCTTGAGA | -0.0858 |
| ATAGTACC | 0.00552 |
| GGGTCGGA | 0.135 |
| ACCGAAGT | 0.207 |
| GGCTCGTA | 0.479 |
| CGTACTTA | 0.375 |
| CGTATCAC | 0.365 |
| GCCGTTCC | 0.444 |
| CTGTATAC | 0.207 |

| Sequence | PBM E-score |
| --- | --- |
| GACCGCGC | 0.0551 |
| GATCCCGC | 0.0461 |
| ACTGCTGA | -0.19 |
| AAATCGTC | 0.127 |
| ACGAACAG | 0.282 |
| CCTCGTCA | 0.232 |
| AAGACGGG | -0.114 |
| CAAACGTA | 0.186 |
| CTTGCCGA | -0.0634 |
| CGGATACG | 0.386 |
| AAGTATAT | 0.0727 |
| AAAACGAC | 0.363 |
| TACGAAAA | 0.423 |
| ATTTCGTG | 0.0706 |
| CGGCTCCC | -0.0756 |
| ATGTACGG | 0.365 |
| ATCGAGAT | 0.0251 |
| AAACTGTC | -0.0481 |
| CATGTACA | -0.0676 |
| AGTTCCTA | 0.102 |
